LGR2 inh: inhibitors of bursicon-induced LGR2 CRE-luciferase signal, primary screen, cell-based, HEK293, CRE-luciferase reporter, bursicon stimulation | 380,000 compounds, 0.35% hits | Drosophila bursicon receptor LGR2 (rickets) | bursicon-stimulated, 4 h | inhibition, % at 9.99 µM;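 active means drop in luminescence signal, shown as inhibition above about 50% in the replicate tests, limit read from the data, passing the limit was not always enough; inconclusive means probably only some replicates passing the limit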;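 further: agonist challenge used bursicon conditioned medium at about half maximal strength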
TWEAK-Fn14 inh: inhibitors of TWEAK-Fn14 signaling, primary screen, luciferase reporter cells, uHTS; TWEAK-stimulated Fn14 reporter cells, luciferase luminescence, 8 h; 360,000 compounds, 2% hits; inhibition, % at 10 µM; in the data active means inhibition above about 50%
EWS-Fli block: EWS/Fli-driven NR0B1 reporter inhibitors, primary screen, A673 cells, NR0B1 luciferase, luminescence, MLPCN library; viability-normalised; inhibition, % at 12.6 µM; 350,000 compounds, 0.67% hits; AID 651661, 2012;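 active means mean inhibition of at least 50% after viability correction, with every replicate also passing that limit; inconclusive means mean reaches 50% but only one of two replicates passes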;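 further: firefly luciferase signal divided by Alamar Blue viability fluorescence both relative to DMSO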
TROY signal inh: inhibitors of TROY-driven NF-kB signaling, primary screen, Q293 LMP1-TROYcd cells, NF-kB luciferase, uHTS; Q293 LMP1-TROYcd NF-kB luciferase reporter, 4 h; inhibition, % at 10 µM; 360,000 compounds, 0.98% hits; AID 1347056, 2019;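 active means compounds whose plate-normalised and pattern-corrected inhibition of the luciferase reporter signal at the single screening dose is 50% or more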
PAX8 inh HTS: inhibitors of PAX8-driven TPO luciferase reporter, primary screen, RMG-I cells, single concentration; 360,000 compounds, 1.2% hits; inhibition, % at 12.6 µM; AID 652154, 2013; SteadyGlo, 24 h;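 active means mean replicate inhibition at least 60% with every replicate also reaching 60%; inconclusive means only one of the two criteria is met; inactive means mean below 60% and not all replicates reaching 60%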;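 further: luciferase light reporting Pax8 driven TPO promoter activity; plate controls were median of neutral control wells for no effect and mitoxantrone controls for full effect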
* marks the source's active call; other numbers are inactive results; ? = inconclusive; . = no result given. Only some compounds are listed: those with a hit (about 2.8% of all), similar ones and a draw of the others.

SMILES | LGR2 inh | TWEAK-Fn14 inh | EWS-Fli block | TROY signal inh | PAX8 inh HTS
O=C(Nc1cccc(F)c1)N1CCCCN2[C@H](CO)[C@H](c3ccc(-c4ccccc4F)cc3)[C@H]2C1 | 12.4 | . | 59.1* | . | ?
O=S(=O)(CCSc1ccccn1)c1nc2ccccc2s1 | 39.0 | 61.2* | 26.1 | 33.6 | .
CCC(c1nnnn1-c1ccc2c(c1)OCCO2)N1CCN(C/C=C/c2ccccc2)CC1 (configuration not stated) | -15.9 | 58.4* | 10.4 | 26.7 | -9.7
C[C@H](CO)N1C[C@H](C)[C@H](CN(C)C(=O)C2CCC2)Oc2cc(-c3cccnc3)ccc2S1(=O)=O | -10.0 | . | -5.2 | . | .
Cc1ccc(C(=O)Nn2c(N)c(S(=O)(=O)c3ccc(C)cc3)c3nc4ccccc4nc32)cc1 | . | 22.9 | . | 7.0 | .
CCOc1cc2[nH]c(=O)n(CCCN3CCN(c4ccc(OC)cc4)CC3)c(=O)c2cc1OCC | -12.5 | 87.1* | 1.8 | 2.8 | 3.8
CCc1ccc(NC(=O)Nc2ccsc2C(=O)OC)cc1 | 17.7 | 52.9* | . | 62.7* | -144.6
Cc1ccc(C(=O)N2c3ccccc3N(Cc3ccccc3)C(=O)C2(C)C)cc1 | 0.0 | 52.7* | 23.7 | 36.4 | .
COc1cc(/C=N/NC(=O)c2cccc([N+](=O)[O-])c2)ccc1OCc1ccccc1 | -40.4 | -15.1 | -73.1 | -21.5 | .
CC(C)C(=O)Nc1nnc(S(=O)(=O)N(C)c2ccc(Cl)cc2)s1 | -0.2 | 71.9* | 14.6 | 19.2 | 20.4
COc1ccc(C(=O)CCN2CCc3cc(OC)c(OC)cc3C2)cc1 | 7.9 | -7.9 | -6.2 | 8.4 | 71.0*
N#Cc1cccc(NC(=O)COC(=O)c2cc(S(=O)(=O)Nc3ccccc3Cl)ccc2O)c1 | -1.4 | -9.2 | -6.0 | 48.1 | 2.3
CN(C)c1ccc(/C=C2\SC(N3CCCCC3)=NC2=O)cc1 | 45.4 | 83.3* | 51.5* | 74.1* | -18.0
O=C(Nc1ccc(F)cc1)Nc1cc(OCC(F)(F)F)cc(OCC(F)(F)F)c1 | 34.2 | 54.0* | . | 52.5* | 82.8*
C[C@@H]1CN([C@@H](C)CO)C(=O)c2cc(C3=CCCC3)cnc2O[C@@H]1CN(C)Cc1cccc(F)c1 | 7.6 | . | 5.1 | . | 2.8
C[C@@H]1CN([C@@H](C)CO)C(=O)Cc2cc(NC(=O)CCN3CCOCC3)ccc2O[C@H]1CN(C)C(=O)NC1CCCCC1 | 6.8 | . | -4.5 | . | -0.8
C=CCNC(=S)N/N=C/c1cccc([N+](=O)[O-])c1 | -1.3 | -1.6 | 2.3 | -18.9 | 1.7
CCN(C(=O)COC(=O)Cc1cccc2ccccc12)C1CCS(=O)(=O)C1 (configuration not stated) | -3.6 | -12.6 | 5.7 | 10.1 | -5.1
CCOc1ccccc1NC(=O)c1cccc(NC(=O)c2ccco2)c1 | . | 88.4* | . | -15.2 | .
C[C@H]1CCCCO[C@H](CN(C)CC2CC2)[C@@H](C)CN([C@@H](C)CO)C(=O)c2cc(NS(=O)(=O)c3ccccc3)ccc2O1 | 13.7 | . | -2.3 | . | -12.6
COc1ccc2c(c1)[nH]c1c(=O)n(/N=C/c3ccc(OC)c(CN4CCCC4)c3)cnc12 | 0.0 | -26.3 | -7.7 | 3.6 | 5.2
CC[C@@H]1CCC[C@@H](O)[C@@H](C)C(=O)O[C@H](C)[C@@H](C)C/C=C(C)/C(OC)=C\C(=O)N(C)C([C@@H](C)CC)C(=O)N(C)[C@@H](C(C)C)C(=O)N(C)[C@@H](COC)C(=O)N2CCC[C@H]2C(=O)N(C)[C@@H](C(C)C)C(=O)N2CCC[C@H]2C(=O)O1 (some centres not stated) | 26.4 | 77.4* | 19.8 | 47.2 | 88.3*
C[C@@H]1CN([C@@H](C)CO)C(=O)c2cccc(NC(=O)Nc3cccc4ccccc34)c2O[C@@H]1CN(C)Cc1ccc(C(F)(F)F)cc1 | 6.8 | . | 10.9 | . | 7.2
C[C@H](CO)N1C[C@H](C)[C@H](CN(C)C(=O)Nc2ccc(F)cc2)OCCCC[C@H](C)Oc2ccc(NC(=O)C3CCCCC3)cc2C1=O | 82.8* | . | 3.7 | . | -14.3
COCC(C)n1c(C)cc(C(=O)COC(=O)c2cccn2C)c1C (configuration not stated) | . | 93.5* | 61.5* | 81.8* | -1.4
SMILES | LGR2 inh | TWEAK-Fn14 inh | EWS-Fli block | TROY signal inh | PAX8 inh HTS
CC(C)(C)C(=O)NC(NC(=S)Nc1sc2c(c1C#N)CCCC2)C(Cl)(Cl)Cl (configuration not stated) | . | -8.6 | . | 58.9* | .
CC(=NNc1nc2ccccc2o1)c1ncccn1 | 4.0 | 103.1* | -1.0 | 14.9 | 74.1*
C[C@@H]1CN([C@@H](C)CO)C(=O)c2cc(NC(=O)C3CCCCC3)ccc2O[C@H]1CN(C)Cc1ccccc1 | -5.1 | . | 0.2 | . | 1.3
COc1ccc(S(=O)(=O)N(C)C[C@H]2Oc3ccc(NS(=O)(=O)c4ccc(C)cc4)cc3C(=O)N([C@H](C)CO)C[C@@H]2C)cc1 | -17.8 | . | -2.5 | . | -4.2
COc1ccc2c3c(n(C)c2c1)[C@H](CO)N(C)CC31CN(S(C)(=O)=O)C1 | -21.3 | . | -11.7 | . | .
COc1ccccc1S(=O)(=O)N[C@H]1C=C[C@H](CC(=O)N2CCN(C)CC2)O[C@@H]1CO | 8.1 | . | -6.7 | . | 0.0
C[C@H](CO)N1C[C@H](C)[C@@H](CN(C)C(=O)Nc2cccc3ccccc23)Oc2ccc(NC(=O)Nc3ccc(F)cc3)cc2C1=O | 19.5 | . | -0.9 | . | 3.1
COc1cccc(C(=O)Nc2ccccc2)c1 | . | 8.6 | . | -35.1 | -91.1
C[C@H]1CN([C@@H](C)CO)C(=O)Cc2cc(NS(=O)(=O)c3ccccc3)ccc2O[C@@H]1CN(C)C(=O)NC1CCCCC1 | 4.0 | . | -8.5 | . | -1.4
CN(C)C(=O)C[C@H]1C=C[C@H](NC(=O)C2CC2)[C@H](CO)O1 | 13.9 | . | -0.3 | . | .
Cc1ccc(C(=O)NCCn2cc(SCC(=O)Nc3nnc(C)s3)c3ccccc32)cc1 | 17.0 | 90.6* | -22.2 | 77.2* | -82.2
C[C@H](CO)N1C[C@H](C)[C@@H](CN(C)C(=O)Cc2ccccc2)OCc2ccccc2-c2ccccc2C1=O | -3.5 | . | 10.4 | . | -16.7
COc1ccc(-c2nc3ccccn3c2CN2CCN(c3ccccc3F)CC2)cc1 | -7.6 | -16.8 | 7.7 | -47.5 | -28.4
O=C(Nc1ccccc1)N1CCCCN2[C@H](CO)[C@H](c3ccc(-c4ccccc4F)cc3)[C@H]2C1 | -3.7 | . | 19.0 | . | -6.1
CCC(C)c1ccc(C(C)NC(=S)NCc2ccc(F)cc2)cc1 (configuration not stated) | 6.6 | 6.3 | . | 40.2 | 5.9
O=C(Sc1cccc2cccnc12)c1ccc(F)cc1 | 23.5 | . | 49.0 | . | 106.2*
Cc1ccc(SSc2cc(C)ccc2N)c(N)c1 | -57.5 | 58.1* | -45.6 | 42.7 | -49.3
C[C@H]1CN([C@@H](C)CO)S(=O)(=O)c2ccc(C#Cc3ccncc3)cc2O[C@H]1CN(C)C(=O)Nc1ccc2c(c1)OCO2 | -1.9 | . | -0.1 | . | 64.8*
O=C(CCl)N1CCN(S(=O)(=O)c2ccc3ccccc3c2)CC1 | 20.4 | -25.9 | 59.9* | -9.7 | 2.7
COc1ccc(NC(=O)Nc2cccc3c2O[C@@H](CN(C)S(=O)(=O)c2cn(C)cn2)[C@H](C)CN([C@H](C)CO)C3=O)cc1 | 10.5 | . | 7.0 | . | .
CC(C)NC(=O)Nc1ccc2c(c1)C(=O)N([C@H](C)CO)C[C@@H](C)[C@@H](CN(C)S(=O)(=O)c1ccc(Cl)cc1)O2 | 0.9 | . | 6.5 | . | -5.3
CCS(=O)(=O)N1CCCCN2[C@H](CO)[C@@H](c3ccc(C#Cc4ccccc4OC)cc3)[C@H]2C1 | 9.0 | . | . | . | 7.6
Cc1ccc(S(=O)(=O)Nc2ccc3c(c2)C(=O)N([C@H](C)CO)C[C@@H](C)[C@@H](CN(C)Cc2ccc(C(F)(F)F)cc2)OCCCC[C@@H](C)O3)cc1 | 24.2 | . | 31.8 | . | 87.4*
Cc1ccc(-c2cnc3c(c2)C(=O)N([C@@H](C)CO)C[C@@H](C)[C@@H](CN(C)C(=O)c2ccc(F)cc2)O3)cc1 | 6.5 | . | -1.9 | . | .
